Here are results for ten compounds from paper PMC5540273 (PLoS ONE, 2017).

Each structure is given as a SMILES string. Values joined by “and” are separate entries in the source; they are usually repeats but may differ in a detail not shown here. Identical values can stand only once. Like-named read-outs stand apart in the source and are kept apart here.

Test systems include NEK6; NEK7; NEK9; NLK; PAK1; PAK2; PAK3; PAK4; PAK6; PAK7; PDGFRA; PDGFRB; PDPK1; PFTAIRE2.
Holding throughout (conditions): concentration: 1 μM, replicates: in singlicate, n = 1
A further assay has as its system T1, NIK.
T1 construct: gene MAP3K14

A further assay deals with T2, NIM1.
T2 construct: gene MGC42105

The next assay relates to T3, OSR1.
T3 construct: gene OXSR1

Another assay deals with T4, PCTK1.
T4 construct: gene CDK16

A further assay concerns T5, PCTK2.
T5 construct: gene CDK17

A further assay has as its system T6, PCTK3.
T6 construct: gene CDK18
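Note: KINOMEscan kinase panel screen.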

Regarding `CCn1cnc2c(N)ncnc21` [GW345098], the “%Inh” value is reported as 29% in the assay on NEK6; 14% with NEK7; 0% in the assay with NEK9; 6% in the assay on NIK; 0% with NIM1; 37% in the assay on NLK. Further, the “%Inh” value with OSR1 is given as 0%; in the assay with PAK1, 9%; in the assay with PAK2, 0%; in the assay with PAK3, 58%; in the assay with PAK4, 6%; in the assay on PAK6 it was 13%. The “%Inh” value in the assay on PAK7 is listed as 11%; in the assay with PCTK1, 0%; with PCTK2, 0%; with PCTK3, 0%; in the assay on PDGFRA, 0%; in the assay with PDGFRB, 24%. Further, the “%Inh” value in the assay on PDPK1 came out at 11%; with PFTAIRE2 it was 3%.
For the compound `O=C1Cc2cc(Nc3nc(NCc4cccc(S(=O)(=O)C(F)(F)F)c4)ncc3C(F)(F)F)ccc2N1`, the “%Inh” value in the assay on NEK6 came to 14%; in the assay on NEK7, 0%; with NEK9, 0%; in the assay on NIK, 4%; with NIM1 it was 26%; in the assay on NLK it was 4%. For the same compound, the “%Inh” value is 4% in the assay on OSR1; 0% in the assay with PAK1; 0% in the assay with PAK2; 1% with PAK3; 100% with PAK4; 0% in the assay with PAK6. In addition, the “%Inh” value in the assay on PAK7 came out at 0%; in the assay with PCTK1, 19%; in the assay with PCTK2 it was 0%; with PCTK3, 1%; in the assay with PDGFRA, 0%; with PDGFRB, 16%. Further, the “%Inh” value with PDPK1 and in the assay with PFTAIRE2 was 0% each time.
For the compound `COc1cc2c(cc1OCCN1CCN(C)CC1)ncc1c3ccc(C#N)cc3[nH]c21`, the “%Inh” value with NEK6 was found to be 7%; in the assay with NEK7, 0%; in the assay on NEK9, 0%; in the assay on NIK, 76%; with NIM1 it was 64%; in the assay with NLK, 0%. Also, the “%Inh” value came to 0% with OSR1; 24% in the assay with PAK1; 39% in the assay with PAK2; 0% in the assay on PAK3; 7% in the assay with PAK4; 18% in the assay with PAK6. Moreover, the “%Inh” value in the assay on PAK7 was 4%; in the assay with PCTK1, 0%; in the assay on PCTK2 it was 12%; in the assay on PCTK3, 4%; in the assay on PDGFRA, 97.7%; in the assay on PDGFRB, 94.7%. In addition, the “%Inh” value with PDPK1 stood at 0%; in the assay with PFTAIRE2, 58%.
For `O=c1cc(N2CCOCC2)nc2n(Cc3cccc(Cl)c3Cl)c(C3CC3)nn12` [GSK2358994], the “%Inh” value in the assay on NEK6 is on record as 8%; with NEK7 it was 21%; in the assay with NEK9 it was 0%; with NIK, 0%; in the assay with NIM1, 0%; in the assay on NLK, 22%. The “%Inh” value in the assay on OSR1 is on record as 0%; with PAK1, 16%; with PAK2, 0%; with PAK3, 0%; in the assay on PAK4, 0%; in the assay on PAK6, 13%. The “%Inh” value in the assay with PAK7 was determined as 0%; in the assay with PCTK1, 0%; in the assay with PCTK2, 0%; in the assay with PCTK3, 3%; in the assay on PDGFRA it was 0%; with PDGFRB, 2%. Besides, the “%Inh” value in the assay with PDPK1 is given as 14%; with PFTAIRE2 it was 0%.
With `CC(C)(C)n1cnc2c(N)ncnc21` [SKF-97359], the “%Inh” value was 0% with NEK6; 0% in the assay with NEK7; 0% with NEK9; 33% in the assay on NIK; 17% in the assay on NIM1; 2% with NLK. Besides, the “%Inh” value with OSR1 came out at 0%; with PAK1, 0%; with PAK2 it was 0%; with PAK3, 0%; with PAK4 it was 21%; in the assay on PAK6, 0%. In addition, the “%Inh” value in the assay on PAK7 came out at 6%; with PCTK1, 0%; in the assay on PCTK2, 0%; with PCTK3, 0%; in the assay with PDGFRA, 0%; in the assay with PDGFRB, 0%. Besides, the “%Inh” value in the assay on PDPK1 came out at 0%; in the assay with PFTAIRE2, 8%.
On to `Cl.Cl.Cl.Fc1ccc(-c2ncn(C3CCNCC3)c2-c2ccnc(Nc3ccccc3)n2)cc1` [SB-238039], for which the “%Inh” value in the assay on NEK6 is 0%; with NEK7 (1 µM) it was 0% and 24%; in the assay on NEK9 (1 µM), 0% and 19%; with NIK (1 µM) it was 5% and 12%; in the assay with NIM1 (1 µM), 35% and 19%; with NLK (1 µM), 90.5% and 89%. Moreover, the “%Inh” value in the assay with OSR1 was 14%; with PAK1 (1 µM), 16% and 0%; in the assay with PAK2 (1 µM) it was 51% and 14%; in the assay with PAK3 (1 µM), 43% and 50%; in the assay with PAK4 (1 µM), 9% and 12%; with PAK6 (1 µM), 0% and 11%. For the same compound, the “%Inh” value in the assay on PAK7 was 10%; in the assay with PCTK1, 0%; in the assay with PCTK2 (1 µM), 0% and 4%; with PCTK3 (1 µM), 0% and 6%; with PDGFRA (1 µM), 0% and 26%; in the assay on PDGFRB (1 µM), 52% and 13%. Also, the “%Inh” value in the assay on PDPK1 (1 µM) was 6% and 0%; in the assay with PFTAIRE2 (1 µM), 0% and 21%.
As to `COCCNC(=O)c1ccc(-c2cc(C(=O)NC3CC3)cc(F)c2C)cc1` [GW868318], the “%Inh” value with NEK6 was 22%; with NEK7, 0%; in the assay on NEK9 it was 0%; in the assay with NIK, 48%; in the assay on NIM1, 59%; in the assay with NLK, 11%. Besides, the “%Inh” value is reported as 30% in the assay on OSR1; 20% in the assay with PAK1; 49% with PAK2; 27% in the assay with PAK3; 20% in the assay on PAK4; 18% with PAK6. For the same compound, the “%Inh” value in the assay with PAK7 was 24%; in the assay on PCTK1, 8%; in the assay with PCTK2, 0%; in the assay with PCTK3, 20%; with PDGFRA, 32%; in the assay with PDGFRB it was 51%. Further, the “%Inh” value in the assay with PDPK1 was determined as 8%; in the assay with PFTAIRE2, 0%.
In the case of `N#Cc1c(N2CCOCC2)sc(-c2ccn[nH]2)c1-c1ccc(Cl)cc1`, the “%Inh” value with NEK6 is 17%; with NEK7, 0%; with NEK9, 0%; in the assay on NIK, 8%; in the assay with NIM1 it was 54%; with NLK, 0%. For the same compound, the “%Inh” value is on record as 0% in the assay on OSR1; 10% in the assay with PAK1; 17% in the assay with PAK2; 27% with PAK3; 15% in the assay with PAK4; 29% in the assay on PAK6. Moreover, the “%Inh” value in the assay on PAK7 worked out at 0%; in the assay on PCTK1, 0%; with PCTK2, 0%; in the assay on PCTK3 it was 7%; in the assay with PDGFRA it was 3%; in the assay on PDGFRB, 12%. Further, the “%Inh” value in the assay on PDPK1 and in the assay with PFTAIRE2 was 0% each time.
`Cn1cc(-c2ccc3c(c2)CCN3C(=O)Cc2ccccc2Cl)c2c(N)ncnc21` [GSK2608885]: the “%Inh” value turned out to be 3% with NEK6; 17% in the assay with NEK7; 33% in the assay with NEK9; 8% with NIK; 7% in the assay on NIM1; 86% with NLK. In addition, the “%Inh” value in the assay on OSR1 is given as 10%; in the assay with PAK1, 44%; in the assay with PAK2 it was 13%; in the assay on PAK3, 28%; in the assay on PAK4, 0%; in the assay with PAK6, 13%. Moreover, the “%Inh” value was 23% in the assay with PAK7; 7% in the assay on PCTK1; 0% in the assay on PCTK2; 0% with PCTK3; 78% in the assay with PDGFRA; 99.9% in the assay with PDGFRB. Also, the “%Inh” value with PDPK1 worked out at 23%; with PFTAIRE2, 14%.
For `CC(C)(CN)c1nc(-c2ccc(Cl)c(O)c2)c(-c2ccncc2)[nH]1.O=C(O)C(F)(F)F` [SB-477794], the “%Inh” value in the assay with NEK6 (1 µM) is 0% and 2%; with NEK7, 0%; with NEK9 (1 µM), 0% and 11%; in the assay on NIK (1 µM), 0% and 3%; in the assay on NIM1 (1 µM) it was 4% and 0%; in the assay with NLK (1 µM) it was 98.1% and 98.4%. The “%Inh” value in the assay on OSR1 (1 µM) is 4% and 0%; in the assay on PAK1 (1 µM), 23% and 11%; in the assay on PAK2 (1 µM) it was 1% and 0%; in the assay with PAK3 (1 µM), 35% and 39%; with PAK4, 0%; in the assay on PAK6 (1 µM) it was 10% and 0%. Further, the “%Inh” value in the assay on PAK7 (1 µM) was 21% and 25%; in the assay on PCTK1 (1 µM) it was 4% and 0%; in the assay with PCTK2 (1 µM), 99.7% and 0%; in the assay with PCTK3, 0%; with PDGFRA it was 59%; with PDGFRB (1 µM), 99.5% and 98.1%. The “%Inh” value was 0% with PDPK1; 14% and 7% with PFTAIRE2 (1 µM).
